# PNC assembly inh: High Content Assay for Compounds that inhibit the Assembly of the Perinucleolar Compartment; 140,000 compounds, 3.1% hits; PC3M PTB-GFP, PNC prevalence imaging, 16 h; stronger effect = lower value; activity change (PNC), negative = inhibition, % at 10 µM;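 active = readout at or below -70, meaning at least 70% loss of cells showing the perinucleolar compartment, a nuclear body marking cancer cells; inconclusive = readout between -30 and a set limit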;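 also: plate controls were DMSO wells for no effect and camptothecin positive control wells for full effect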
#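 Compounds are pinned in duplicate onto adhered PC3M cells stably expressing GFP-tagged PTB and incubated 16 h at 37 C. Cells are then fixed, nuclei stained with Hoechst, and PNC-positive cells counted.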
# ALDH1A1 block: qHTS Assay for Inhibitors of Aldehyde Dehydrogenase 1 (ALDH1A1); Aldehyde dehydrogenase 1A1 (Homo sapiens), P00352; Purified ALDH1A1, NADH fluorescence, propionaldehyde substrate; Potency, µM (top dose mostly 75.3 µM), inactives show at the highest dose activity, negative = inhibition, actives largely listed as inhibitors; 220,000 compounds, 7.3% hits; AID 1030, 2008;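 also: potency is read from the fitted curve at half-maximal effect; plate controls were no enzyme wells and a reference inhibitor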
# Target sequence (P00352 whole entry, looked up): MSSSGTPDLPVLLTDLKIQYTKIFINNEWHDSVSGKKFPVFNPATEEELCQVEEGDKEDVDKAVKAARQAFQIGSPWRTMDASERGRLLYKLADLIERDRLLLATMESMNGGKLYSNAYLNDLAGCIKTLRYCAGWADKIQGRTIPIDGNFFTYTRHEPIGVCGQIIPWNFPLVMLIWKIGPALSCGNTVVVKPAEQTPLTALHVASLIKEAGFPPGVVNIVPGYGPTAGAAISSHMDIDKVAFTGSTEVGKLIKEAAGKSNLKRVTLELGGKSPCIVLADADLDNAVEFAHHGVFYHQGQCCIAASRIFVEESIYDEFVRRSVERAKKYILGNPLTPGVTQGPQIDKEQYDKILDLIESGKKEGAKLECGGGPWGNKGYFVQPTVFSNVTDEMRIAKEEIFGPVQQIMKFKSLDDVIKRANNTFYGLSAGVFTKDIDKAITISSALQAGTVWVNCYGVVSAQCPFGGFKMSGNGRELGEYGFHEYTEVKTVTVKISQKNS
# HPGD block: qHTS Assay for Inhibitors of HPGD (15-Hydroxyprostaglandin Dehydrogenase); 15-hydroxyprostaglandin dehydrogenase [NAD(+)] (Homo sapiens), P15428; purified HPGD, NADH fluorescence kinetic, PGE2 substrate; Potency, µM, without a hit: at the top dose activity change, negative = inhibition, usual class: inhibitors; 150,000 compounds, 4.3% hits; AID 894, 2007; also: potency is read from the fitted curve at half-maximal effect
#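 NADH formation kinetics: reaction with 30 uM PGE2 and 1 mM NAD+ (final), 20 nM enzyme, Tris-HCl pH 8 with Tween 20, after 15 min compound preincubation at room temperature. Fluorescence change, last versus first of five reads.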
# Starred values were filed as active, the others as inactive; ? = inconclusive; nt = no result given; [ ] = another dose, or the depositor's remark. Sampled rows, rich in hits. Any-hit rate of the full collection: about 11%. Unless noted, calls follow the shape of the dose curve; as a rule, active = well fitted inhibition curve with a large enough effect (not every such curve was filed as active); inconclusive = small, poorly fitted or top-dose-only effect, or another doubt; inactive = no such curve, though single readings can be large or run the other way. Unless noted, % is scaled to controls: 0 for no effect and ±100 for the full control effect.
SMILES,PNC assembly inh,ALDH1A1 block,HPGD block
COC(=O)c1c([N+](=O)[O-])c(OC)c(OC)c(OC)c1[N+](=O)[O-],nt,-9%,nt
O=[N+]([O-])c1ccc2nc(CCCO)[nH]c2c1,nt,-2%,nt
O=C(O)C1CCN(C(=O)c2ccco2)CC1,nt,-12%,nt
Cc1ccc(S(=O)(=O)N2CCOCC2)cc1C(=O)N1CCOCC1,-4,-9%,-5%
Cc1noc(C)c1-c1cncnc1NC1CC1,nt,3%,-8%
FC(F)(F)c1ccccc1NC(=S)Nc1cccc(Cl)c1,nt,-12%,nt
COc1ccccc1Nc1nnc(SCC(=O)N2CC(=O)Nc3ccccc32)s1,-4,-3%,nt
COc1ccccc1-c1ccc(Nc2cccc(C(C)=O)c2)nn1,13,?,-16%
CC(=O)c1cccc(NC(=S)Nc2ccn(Cc3cccc4ccccc34)n2)c1,nt,0.79µM*,nt
Cc1ccc(OCc2nnc(SCCN3CCOCC3)n2C)cc1,-9,-11%,-4%
CC(C)(C)NC(=O)CSc1ncnc2c1nnn2Cc1ccccc1Cl,-26,?,32µM*
CN(C)c1ccc(C(CN)c2c[nH]c3ccccc23)cc1 (stereo not drawn),nt,16µM*,nt
CCc1ccccc1N(C1=NCCCS1)S(=O)(=O)c1ccc(C(C)(C)C)cc1,?,0.79µM*,-17%
CCCCCCn1c(C(C)NC(=O)c2ccco2)nc2ccccc21 (stereo not drawn),17,5µM*,-7%
COC(=O)C1CCN(Cc2ccc(C)cc2)CC1,2,6%,2%
Cc1ccc(-n2nc3ccc(NC(=O)/C=C/c4ccco4)cc3n2)cc1,73,-9%,-11%
COCCn1c(SCC(=O)Nc2sc(C)c(C)c2C#N)nnc1-c1ccc(OC)cc1,26,?,-2%
Nc1c(C(=O)NCc2ccccc2)nnn1Cc1ccc(F)cc1,4,4%,-15%
CC(C)CCn1cnc2c(sc3nc4c(cc32)CSC(C)(C)C4)c1=O,?,1.8µM*,-10%
CCOC(=O)c1ccc(Cl)c(NC(=O)c2cccnc2)c1,nt,11µM*,nt
CC(C)C[C@@H](CC(=O)N[C@@H](CCC(=O)O)CC(=O)O)NC(=O)[C@@H]1CNCC[C@H]1NC(=O)C[C@@H](NC(=O)C[C@H](Cc1ccccc1)NC(=O)[C@@H]1CNCC[C@H]1N)C(C)C,nt,?,-12%
CCN(CC)c1ccc(NC(=S)NC(=O)c2cccs2)cc1,nt,8.9µM*,nt
CC(=O)O[C@H]1C[C@H]2CC[C@@H]3[C@H]4C[C@@H]([N+]5(C)CCCCC5)[C@@H](OC(C)=O)[C@]4(C)CC[C@@H]3[C@@]2(C)C[C@@H]1[N+]1(C)CCCCC1,nt,3%,-1%
NC(=O)C1CCN(c2ncnc3c(-c4ccccc4)nsc23)CC1,?,-11%,-11%
COc1ccc(NC(=O)CN2CCCN(S(=O)(=O)c3ccc(F)cc3)CC2)c(OC)c1,nt,-16%,nt
SMILES,PNC assembly inh,ALDH1A1 block,HPGD block
C/C=C/C(=O)Nc1nnc(C2CCCCC2)s1,nt,-8%,nt
O=C(CC12CC3CC(CC(C3)C1)C2)NCC(c1ccc(F)cc1)N1CCOCC1 (stereo not drawn),nt,-3%,nt
N#Cc1ccc(NCC(=O)Nc2ccc3c(c2)OCCO3)cc1,nt,13µM*,nt
O=C(Nc1cccc2ccccc12)/C(=C/c1ccc([N+](=O)[O-])cc1)NC(=O)c1ccccc1,15,-4%,-4%
COc1ccc(NC(=O)Cn2c(C)cc(=O)c3ccccc32)cc1,53,4%,-11%
CCOC(=O)C1=C(N)OC2=C(C(=O)CCC2)C1c1ccc(C)s1 (stereo not drawn),-107*,?,-13%
CCC(c1nnc(SCC(=O)Nc2ccc(C(C)=O)cc2)n1C1CCCCC1)N(C)C (stereo not drawn),1,7%,-16%
CCCCC#CC1C=CC(OC(C)=O)C(COC(C)=O)O1 (stereo not drawn),nt,3.5µM*,nt
O=C(Oc1ccccc1)N1CCC2(CC1)CN(c1ccccc1)C2,nt,-10%,-2%
CCn1c(SCC(=O)Nc2ccccc2C)nc2nc3c(cc2c1=O)COC(C)(C)C3,nt,14µM*,nt
CNC(=O)C(=O)NCCCN1CCOCC1,nt,14%,nt
COc1ccc(NC(=O)CN2CCN(CC(=O)Nc3ccccc3Cl)CC2)cc1,51,8.9µM*,-1%
O=C(Nc1ncn[nH]1)c1ccc(Cl)cc1Cl,nt,-5%,nt
COc1ccc(-c2c3c([nH]c(=S)c2C#N)CCC3)cc1,?,14µM*,10µM*
Cc1cc2nc(N)sc2cc1C,-91*,-1%,-12%
N#CCCN(C(=O)COC(=O)C1CCN(S(=O)(=O)c2cccs2)CC1)c1ccccc1,nt,3%,nt
CCc1sc(NC(=O)C(C)C)nc1-c1ccccc1,nt,-7%,nt
CCOC(=O)c1cc2sccc2n1CC(=O)C(C)(C)C,nt,-10%,nt
COc1ccc(-c2cc(CNC(=O)CN3CCN(C)CC3)on2)cc1,?,?,-11%
COc1ccc(N2CCN(C(C)C(=O)Nc3nnc(C)s3)CC2)cc1 (stereo not drawn),nt,7%,nt
CCOC(=O)NCC(C)(C)CNC(=O)OCC,-117*,3%,-6%
CCC(C)(C(=O)NC1CCCCC1)N(C)C(=O)c1ccccn1 (stereo not drawn),-106*,-4%,-5%
Cc1cc(OCC(=O)Nc2cnn(CCCC(=O)O)c2)ccc1[N+](=O)[O-],nt,-1%,nt
COc1ccc(N2CCN(C(=O)CSc3nnc(-c4cc5ccccc5cc4O)n3C)CC2)cc1,-8,-7%,-16%
COc1ccc(CCn2c(=O)[nH]c3cc(C(=O)N4CCN(c5ccccn5)CC4)ccc3c2=O)cc1OC,nt,0%,nt
SMILES,PNC assembly inh,ALDH1A1 block,HPGD block
COc1cc(/C=C2\SC(=Nc3ccc(N4CCOCC4)cc3)N(C)C2=O)ccc1OC(C)C(=O)O (stereo not drawn),-23,-8%,-26%
CCN1CCN(C(=S)Nc2cccc([N+](=O)[O-])c2)CC1,?,0%,nt
CC1=CN2C(=NC(=O)CC2(C)C(=O)N(CC(=O)NC2CCCC2)c2ccccc2C)C=C1 (stereo not drawn),-100*,?,?
CCOC(=S)SCC(=O)N1CCc2ccccc2C1C1C(=O)CCCC1=O (stereo not drawn),-18,?,-5%
COC(=O)N1CCN(c2ccc(C)c(C)c2)CC1,nt,6%,nt
COC(=O)Cn1c(=O)cnc2ccccc21,23,?,-21%
Cc1ccc2cccc(NC(=S)NC(=O)c3ccccc3)c2n1,-13,?,-7%
O=C(/C=C/c1ccco1)NCc1ccc2c(c1)OCO2,nt,20µM*,nt
O=C(NCC1CCN(S(=O)(=O)c2ccccc2)CC1)Nc1ccc(F)cc1F,nt,-1%,nt
COc1ccc(/C=C2\NC(=S)N(CC3CCCO3)C2=O)c(OC)c1C (stereo not drawn),16,0.45µM*,-17%
CC(=O)NNC(=O)c1sc(=S)n2c1[nH]c(=O)c1sccc12,nt,3.5µM*,nt
CC(=O)NC1C(OC2OC(CC(O)C3OC([N+]4=CCC(=O)NC4=O)C(O)C3O)C(O)C(O)C2NC(=O)/C=C/CCCCCCCCC(C)C)OC(CO)C(O)C1O (stereo not drawn),nt,-6%,nt
CO[C@H]1COC(=O)[C@H](C)COC(=O)C/C=C\[C@@H](C)[C@H](OC)COC(=O)C/C=C\[C@@H]1C,nt,3%[13.5 µM],nt
CCN(c1ccccc1)S(=O)(=O)c1ccc(OC)c(NC(=O)Cn2cnc3c2c(=O)n(C)c(=O)n3C)c1,nt,12%,nt
COc1cccc(CNc2cc(CSc3ccc(Cl)cc3)nc(C)n2)c1,58,-5%,-8%
O=C(COC(=O)CC12CC3CC(CC(C3)C1)C2)Nc1ncc(Cl)cc1Cl,-19,1%,-10%
Cc1cc2cc(CNC(=O)c3cccs3)ccc2n1C,-4,-10%,2.8µM*
